From PubChem BioAssay (NCATS)
Inconclusive results are not listed. Where a call stands in place of a potency, no number is given. The source made the active and inactive calls. Calls come from the whole dose curve; as a rule, active = well fitted cell-killing curve with a large enough effect; inconclusive = small, poorly fitted or top-dose-only effect; inactive = flat fitted curve, though single readings scatter.

Assay: Cell Viability - Mesenchymal (AID 546);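 note: cells exposed to compound for 40 hours before reading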
Conditions: mesenchymal cells viability, qHTS; series mostly up to 91.7 µM
Text: NIH Chemical Genomics Center [NCGC]
NIH Molecular Libraries Screening Centers Network [MLSCN]
National Institutes of Environmental Health Sciences [NIEHS]
National Toxicology Program [NTP]
We have developed a 1536-well cell-based assay for quantitative high throughput screening (qHTS) against a number of cell lines to determine in vitro cytotoxicity of small molecules. This particular assay uses the kidney mesenchymal cell line which is derived from normal human renal glomeruli.
NCGC Assay Protocol Summary:
The CellTiter-Glo luminescent cell viability assay (Promega) is a homogeneous method to measure the number of viable cells in culture. The end point readout of this assay is based on quantitation of intracellular ATP, an indicator of metabolic activity, using the luciferase reaction. Luciferase catalyzes the oxidation of beetle Luciferin to oxyluciferin and light in the presence of ATP. The luminescent signal is proportional to amount of ATP present.
Using the CellTiter-Glo luminescent cell viability assay, the amount of cellular ATP was measured in the kidney mesenchymal cell line with complete culture medium following compound treatment for 40 hours. The assay was performed in opaque white Kalypsys 1536-well plates. In the screen, tamoxifen and doxorubicin were used as positive controls. Library compounds were measured for their ability to cause acute toxicity in the cell line, as reflected by a decrease in intracellular ATP levels, in a concentration-dependent manner. […] AC50 values were determined from concentration-response data modeled with the standard Hill equation.
qHTS protocol for CellTiter Glo kidney mesenchymal cells cellular assay
[Step] [Parameter] [Value] [Description]
1. Reagent; 5 uL; 1000 kidney mesenchymal cells/well
2. Time; 5 hr; 37 °C incubation
4. Controls; 23 nL; Tamoxifen 0.34 uM to 100 uM & Doxorubicin 0.02 nM to 100 uM
5. Time; 40 hr; 37 °C incubation
6. Reagent; 5 uL; CellTiter Glo reagent
7. Time; 20 min; Room Temperature
8. Detection; Luminescence; Viewlux plate reader
Keywords: cell viability, cytotoxicity, Kidney mesenchymal cell line, luminescence, NTPHTS, NTPHTS_NCGC, NIEHS, EPA, DSSTox, MLSMR, MLSCN, NIH Roadmap, qHTS, NCGC

| Structure (SMILES) | Potency |
| --- | --- |
| C[C@@H]1CC2(OC[C@]3(C)O[C@H]23)O[C@H]2C[C@@]3(C)[C@@H]4CC[C@H]5C(C)(C)C(O[C@@H]6OC[C@@H](O)[C@H](O)[C@H]6O)CC[C@@]56C[C@@]46CC[C@]3(C)[C@@H]12 (stereo not given in full) | inactive |
| C=CCCCCCCC=C | inactive |
| [O-]/[N+](=N\O)c1ccccc1 | inactive |
| CCCCCCCCC/C=C/CC1CC(=O)OC1=O (stereo not given) | inactive |
| Cc1cccc2cccnc12 | inactive |
| CCc1ccccc1 | inactive |
| C=Cc1ccc(C=C)cc1 | inactive |
| FC(F)(F)c1cccc(Cl)c1 | inactive |
| N#CC1(O)CCCCC1 | inactive |
| c1ccc(Nc2ccccc2)cc1 | inactive |
| CC(C)N(C)C | inactive |
| Cc1ccc(C#N)cc1 | inactive |
| O=C(O)c1ccccc1[N+](=O)[O-] | inactive |
| C=CC(=O)OCCCC | inactive |
| O=C(O)c1c(Cl)cccc1Cl | inactive |
| C=CCCCCCC | inactive |
| Nc1cccc(S(=O)(=O)O)c1 | inactive |
| Cc1ccc2ncccc2c1 | inactive |
| Nc1ccc(Cl)cc1[N+](=O)[O-] | inactive |
| CC#N | inactive |

| Structure (SMILES) | Potency |
| --- | --- |
| C=C(C)C(=O)OCCCCCC | inactive |
| Cc1cscn1 | inactive |
| Nc1cc(Cl)c([N+](=O)[O-])cc1O | inactive |
| CC(C)Cc1nccs1 | inactive |
| CC(=O)Nc1cccc(N)c1 | inactive |
| Nc1ccc([N+](=O)[O-])c(N)c1 | inactive |
| NC(N)=S | inactive |
| C[C@@H]1O[C@@H](O[C@@H]2[C@@H](O)[C@H](OCCc3ccc(O)c(O)c3)O[C@H](CO[C@@H]3O[C@H](CO)[C@@H](O)[C@H](O)[C@H]3O)[C@H]2OC(=O)/C=C/c2ccc(O)c(O)c2)[C@H](O)[C@H](O)[C@H]1O | inactive |
| C=C(C)C1CC=C(C)C(OC(C)=O)C1 (stereo not given) | inactive |
| CCC(C)=O | inactive |
| O=C1CCC(=O)O1 | inactive |
| CSCCC=O | inactive |
| Cc1ccccc1C#N | inactive |
| c1ccc2n[nH]nc2c1 | inactive |
| Nc1cccc(O)c1 | inactive |
| Fc1ccccc1 | inactive |
| CCCCCCCCCCCCC1CO1 (stereo not given) | inactive |
| COCCOC(=O)c1ccccc1C(=O)OCCOC | inactive |
| CCCCCO | inactive |
| COc1ccc(OC)cc1 | inactive |
